17 compounds from ChEMBL document CHEMBL1961873, “Compounds: GSK PKIS; Assays: Nanosyn kinase panel” (2012) can be followed below.

Broadly, the inhibition is the relative decrease from the control value, in per cent.

Test [1] has as its system Tyrosine-protein kinase ABL1 (Homo sapiens), P00519 [T315I]. Conditions: at 1 µM.
In test [2] the test system is Tyrosine-protein kinase ABL1 (Homo sapiens), P00519 [Y253F]. As to conditions: at 0.1 µM.
Test [3] has the same test system. As to conditions: at 1 µM.
For test [4], the target named is Tyrosine-protein kinase ABL1 (Homo sapiens) (UniProt P00519). Conditions: at 0.1 µM.
The target is the same in test [5]. As to conditions: at 1 µM.
Test [6] has as its target ALK tyrosine kinase receptor (Homo sapiens) (UniProt Q9UM73). As to conditions: at 0.1 µM.
The target is the same in test [7]. As to conditions: at 1 µM.
Test [8] concerns the target Tyrosine-protein kinase ABL2 (Homo sapiens) (UniProt P42684). Conditions: at 0.1 µM.
The target is the same in test [9]. As to conditions: at 1 µM.
The target in test [10] is Tyrosine-protein kinase receptor UFO (Homo sapiens) (UniProt P30530). As to conditions: at 0.1 µM.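 Further: values are mean percent inhibition of AXL from the GSK PKIS screen.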
Chain of Tyrosine-protein kinase receptor UFO (Homo sapiens) (P30530 whole entry): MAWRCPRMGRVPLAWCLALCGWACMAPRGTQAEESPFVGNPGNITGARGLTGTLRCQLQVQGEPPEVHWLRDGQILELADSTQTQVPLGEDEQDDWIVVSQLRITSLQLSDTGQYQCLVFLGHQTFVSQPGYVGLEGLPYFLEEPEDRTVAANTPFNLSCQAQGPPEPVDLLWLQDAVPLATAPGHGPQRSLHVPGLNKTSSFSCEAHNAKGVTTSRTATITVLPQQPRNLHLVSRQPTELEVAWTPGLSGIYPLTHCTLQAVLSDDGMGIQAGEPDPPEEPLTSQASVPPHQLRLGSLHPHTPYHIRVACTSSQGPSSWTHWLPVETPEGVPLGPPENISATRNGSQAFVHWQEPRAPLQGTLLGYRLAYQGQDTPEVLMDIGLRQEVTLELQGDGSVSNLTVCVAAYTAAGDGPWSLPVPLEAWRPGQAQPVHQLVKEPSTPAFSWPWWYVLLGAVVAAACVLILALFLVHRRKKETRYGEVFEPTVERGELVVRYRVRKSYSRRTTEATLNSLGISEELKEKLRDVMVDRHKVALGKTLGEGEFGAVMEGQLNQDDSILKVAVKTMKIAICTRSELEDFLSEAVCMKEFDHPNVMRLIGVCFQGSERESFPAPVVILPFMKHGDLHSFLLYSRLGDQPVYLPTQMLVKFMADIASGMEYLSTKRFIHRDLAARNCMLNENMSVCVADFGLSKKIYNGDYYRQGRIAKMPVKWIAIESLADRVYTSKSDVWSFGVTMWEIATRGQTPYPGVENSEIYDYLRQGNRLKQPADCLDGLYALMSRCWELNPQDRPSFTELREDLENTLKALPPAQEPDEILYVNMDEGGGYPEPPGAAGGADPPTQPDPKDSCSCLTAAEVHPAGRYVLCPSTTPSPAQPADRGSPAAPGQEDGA

Chain of ALK tyrosine kinase receptor (Homo sapiens) (Q9UM73 19-1620 limits assumed): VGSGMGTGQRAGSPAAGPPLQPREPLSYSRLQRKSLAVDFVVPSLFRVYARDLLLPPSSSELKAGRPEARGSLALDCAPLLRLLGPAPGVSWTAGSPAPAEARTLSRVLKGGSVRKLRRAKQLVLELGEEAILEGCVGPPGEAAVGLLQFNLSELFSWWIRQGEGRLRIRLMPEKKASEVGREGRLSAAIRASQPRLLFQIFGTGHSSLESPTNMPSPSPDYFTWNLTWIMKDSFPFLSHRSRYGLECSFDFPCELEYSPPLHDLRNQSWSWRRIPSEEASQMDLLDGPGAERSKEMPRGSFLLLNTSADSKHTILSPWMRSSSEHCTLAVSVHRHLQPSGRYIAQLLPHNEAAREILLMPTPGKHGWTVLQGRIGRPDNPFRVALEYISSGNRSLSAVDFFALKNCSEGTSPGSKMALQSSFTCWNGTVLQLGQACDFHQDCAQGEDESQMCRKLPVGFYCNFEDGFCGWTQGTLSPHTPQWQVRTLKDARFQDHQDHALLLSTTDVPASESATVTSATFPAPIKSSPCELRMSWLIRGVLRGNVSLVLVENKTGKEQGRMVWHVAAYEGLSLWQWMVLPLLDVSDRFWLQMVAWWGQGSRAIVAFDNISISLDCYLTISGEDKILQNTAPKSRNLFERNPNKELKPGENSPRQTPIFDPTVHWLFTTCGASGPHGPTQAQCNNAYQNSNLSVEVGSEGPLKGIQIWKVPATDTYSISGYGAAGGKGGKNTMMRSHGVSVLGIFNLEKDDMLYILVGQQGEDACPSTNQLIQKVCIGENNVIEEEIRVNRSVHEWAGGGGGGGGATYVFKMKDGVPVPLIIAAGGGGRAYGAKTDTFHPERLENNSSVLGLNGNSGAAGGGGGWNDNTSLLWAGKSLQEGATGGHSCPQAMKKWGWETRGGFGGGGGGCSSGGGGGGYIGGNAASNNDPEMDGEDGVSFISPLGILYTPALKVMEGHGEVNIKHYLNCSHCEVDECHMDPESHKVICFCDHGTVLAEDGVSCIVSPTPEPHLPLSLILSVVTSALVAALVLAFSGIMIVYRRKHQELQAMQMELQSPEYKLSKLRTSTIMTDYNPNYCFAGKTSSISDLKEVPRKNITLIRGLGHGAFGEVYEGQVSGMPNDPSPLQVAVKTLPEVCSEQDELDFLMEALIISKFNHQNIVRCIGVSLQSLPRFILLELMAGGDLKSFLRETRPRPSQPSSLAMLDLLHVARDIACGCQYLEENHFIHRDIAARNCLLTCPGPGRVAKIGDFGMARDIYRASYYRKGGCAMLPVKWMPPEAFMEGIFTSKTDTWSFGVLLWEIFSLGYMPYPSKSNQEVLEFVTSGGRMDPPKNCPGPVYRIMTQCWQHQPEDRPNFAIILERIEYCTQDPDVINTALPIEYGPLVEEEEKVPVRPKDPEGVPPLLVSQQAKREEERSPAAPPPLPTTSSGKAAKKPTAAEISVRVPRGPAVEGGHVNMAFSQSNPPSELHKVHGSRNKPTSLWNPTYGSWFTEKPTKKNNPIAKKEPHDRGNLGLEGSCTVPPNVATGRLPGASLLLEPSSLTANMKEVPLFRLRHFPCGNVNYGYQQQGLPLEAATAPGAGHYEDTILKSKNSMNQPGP
Chain of Tyrosine-protein kinase ABL2 (Homo sapiens) (P42684 whole entry): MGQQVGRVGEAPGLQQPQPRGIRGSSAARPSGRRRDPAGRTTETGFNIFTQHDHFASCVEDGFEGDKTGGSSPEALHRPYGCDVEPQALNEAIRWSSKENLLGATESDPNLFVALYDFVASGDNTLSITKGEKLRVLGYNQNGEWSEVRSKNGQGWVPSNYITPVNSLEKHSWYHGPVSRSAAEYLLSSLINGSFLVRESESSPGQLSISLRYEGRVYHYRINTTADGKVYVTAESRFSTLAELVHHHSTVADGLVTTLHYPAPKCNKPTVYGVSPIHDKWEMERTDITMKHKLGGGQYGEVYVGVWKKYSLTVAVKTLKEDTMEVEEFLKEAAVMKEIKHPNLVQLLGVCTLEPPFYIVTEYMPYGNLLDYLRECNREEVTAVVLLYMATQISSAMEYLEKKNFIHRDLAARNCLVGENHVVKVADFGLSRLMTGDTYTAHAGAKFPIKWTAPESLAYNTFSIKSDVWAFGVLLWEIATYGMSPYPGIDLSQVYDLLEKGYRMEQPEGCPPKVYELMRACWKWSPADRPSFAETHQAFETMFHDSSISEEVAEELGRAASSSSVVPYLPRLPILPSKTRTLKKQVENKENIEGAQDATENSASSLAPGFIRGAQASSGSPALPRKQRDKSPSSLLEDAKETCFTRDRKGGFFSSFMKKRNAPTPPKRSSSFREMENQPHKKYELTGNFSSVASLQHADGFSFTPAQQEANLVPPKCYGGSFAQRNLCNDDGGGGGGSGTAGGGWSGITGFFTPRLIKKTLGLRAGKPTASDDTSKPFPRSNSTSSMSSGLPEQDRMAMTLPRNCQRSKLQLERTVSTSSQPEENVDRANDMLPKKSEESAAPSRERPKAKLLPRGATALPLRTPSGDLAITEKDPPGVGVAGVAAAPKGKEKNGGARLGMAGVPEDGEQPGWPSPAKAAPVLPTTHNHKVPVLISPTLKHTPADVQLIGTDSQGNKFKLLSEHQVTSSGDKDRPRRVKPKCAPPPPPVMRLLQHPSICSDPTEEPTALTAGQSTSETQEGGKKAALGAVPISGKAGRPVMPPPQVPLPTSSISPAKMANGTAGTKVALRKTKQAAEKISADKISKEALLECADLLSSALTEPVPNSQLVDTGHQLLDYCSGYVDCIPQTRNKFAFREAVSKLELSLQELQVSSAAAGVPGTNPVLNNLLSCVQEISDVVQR

In the case of `CCn1c(-c2nonc2N)nc2c(C#CC(C)(C)O)nc(OC[C@H](N)c3ccccc3)cc21`, the inhibition in test [1] was 7.77%; in [2] it was 0.1%; in [3] it was 2.5%; in test [4], 2.86%; in [5], 2.9%; in [6] it was 5.79%. Also, the inhibition in test [7] is 9.07%; in test [8] it was 2.63%; in test [9] it was 3.84%; in test [10], -1.29%.
For `CCc1nn2ncccc2c1-c1ccnc(NC2CC2)n1`, the inhibition in [1] is 1.06%; in test [2], 1.02%; in [3] it was 4.43%; in [4] it was 5.52%; in test [5], 6.81%; in test [6], 1.99%. For the same compound, the inhibition is 5.07% in test [7], 2.35% in test [8], 5.86% in test [9] and -2.55% in test [10].
Turning to `COC(=O)c1sc(-n2cnc3cc(OC)c(OC)cc32)cc1OCc1ccccc1C(F)(F)F`, the inhibition turned out to be 4.91% in test [1]; 6.46% in test [2]; 21.6% in test [3]; 3.86% in test [4]; 12.3% in [5]; 3.59% in test [6]. For the same compound, the inhibition in [7] is 12.4%; in test [8], 3.44%; in test [9], 5.92%; in test [10] it was -8.88%.
Take `CN1CCC(n2cnc(-c3ccc(F)cc3)c2-c2ccnc(Nc3ccccc3)n2)CC1`: the inhibition came to 4.98% in [1]; 3.47% in test [2]; 9.91% in [3]; 1.69% in [4]; 11% in test [5]; 1.58% in test [6]. Moreover, the inhibition in test [7] is 2.39%; in test [8], 3.42%; in test [9], 10.2%; in test [10] it was -2.82%.
For the compound `COc1cc(Nc2nccc(Nc3ccc4c(C)n[nH]c4c3)n2)cc(OC)c1OC`, the inhibition is 14.3% in test [1]; 37.6% in test [2]; 83.6% in test [3]; 20.3% in test [4]; 69.7% in test [5]; 5.55% in test [6]. Moreover, the inhibition in test [7] is 39.3%; in [8] it was 18.4%; in test [9], 69.9%; in test [10] it was 0.91%.
With `Cc1ccc2c(-c3ccnc(Nc4ccccc4)n3)c(-c3ccc(F)cc3)nn2n1`, the inhibition in test [1] was 20.2%; in [2], 11.5%; in test [3] it was 42.2%; in test [4], 5.24%; in [5], 35.5%; in [6], 2.29%. In addition, the inhibition was 5.55% in test [7], 4.61% in [8], 34.1% in test [9] and -5.33% in test [10].
Regarding `NC(=O)c1sc(-n2cnc3ccc(C(F)(F)F)cc32)cc1OCc1ccccc1Br`, the inhibition in test [1] was 3.2%; in test [2], 3.65%; in test [3] it was 2.05%; in test [4], 2.31%; in test [5], 4.26%; in test [6], 1.39%. The inhibition is 3.73% in test [7], 1.79% in test [8], 2.59% in test [9] and -8.18% in test [10].
In the case of `CN(C)CCOc1ccc(-c2nc(-c3ccncc3)c(-c3ccc4c(c3)CC/C4=N\O)[nH]2)cc1`, the inhibition is 41.9% in test [1]; 10.2% in test [2]; 40.1% in test [3]; 6.41% in test [4]; 40.7% in test [5]; 2.17% in test [6]. Moreover, the inhibition was 8.67% in test [7], 4.57% in test [8], 19.4% in [9] and -2.86% in [10].
`COc1cc2c(cc1Nc1nc(Nc3ccsc3C(N)=O)c3cc[nH]c3n1)N(C(=O)CN(C)C)CCC2(C)C`: the inhibition in test [1] is 3.95%; in test [2], 3.45%; in [3], 4.27%; in [4] it was 2.57%; in test [5], 6.2%; in [6], 95.7%. Also, the inhibition in [7] came to 78.5%; in [8], 2.86%; in test [9], 4.17%; in [10] it was 47.4%.
Turning to `Clc1ccc(-c2nn3ncccc3c2-c2ccnc(Nc3ccccc3)n2)cc1`, the inhibition turned out to be 30.7% in [1]; 7.15% in test [2]; 24.5% in [3]; 3.9% in test [4]; 27.6% in test [5]; 2.8% in test [6]. Further, the inhibition is 2.67% in test [7], 3.8% in [8], 18.2% in [9] and -0.26% in test [10].
With `CC(=O)NCc1cccc(C#Cc2cncnc2Nc2ccc(OCc3cccc(F)c3)c(Cl)c2)c1`, the inhibition in test [1] was 1.56%; in test [2], 1.3%; in test [3], 2.58%; in test [4], -0.31%; in [5], 2.82%; in test [6], -0.48%. Also, the inhibition in test [7] was 0.2%; in [8], -0.67%; in test [9] it was -0.87%; in [10], -0.21%.
Regarding `c1cc(-c2cnn3nc(N4CCOCC4)ccc23)nc(NC2CC2)n1`, the inhibition in test [1] was found to be 2.55%; in test [2] it was 3.63%; in test [3], 6.41%; in [4], 3.71%; in [5], 13.7%; in test [6], 2.05%. In addition, the inhibition in [7] is 9.86%; in test [8] it was 3.73%; in test [9], 9.11%; in [10] it was -3.58%.
Turning to `Fc1ccc(-c2nn3ccccc3c2-c2ccncc2)cc1`, the inhibition in test [1] came out at 4.09%; in test [2], 1.97%; in [3], 4.11%; in test [4] it was 1.42%; in [5], 9.29%; in test [6] it was 0.44%. The inhibition is 1.88% in [7], 3.94% in test [8], 7.98% in [9] and -2.22% in test [10].
For the compound `CCn1cc(-c2ccnc3[nH]ccc23)c(-c2cccc(NC(=O)Nc3ccc(OCc4ccccc4)cc3)c2)n1`, the inhibition in test [1] is -0.74%; in test [2] it was 0.58%; in [3], 0.94%; in test [4], 1.03%; in [5] it was 2.88%; in [6], 0.6%. Besides, the inhibition in test [7] was determined as 0.71%; in test [8], 0.39%; in test [9], 6.44%; in [10], 0.7%.
`CCNC(=O)O[C@H]1CN[C@H](C#Cc2cc3ncnc(Nc4ccc(OCc5cccc(F)c5)c(Cl)c4)c3s2)C1`: the inhibition in test [1] worked out at 1.84%; in [2] it was 3.4%; in [3], 1.32%; in test [4], 3.63%; in [5] it was 4.84%; in test [6], 1.85%. The inhibition in [7] was 4.55%; in test [8], 3.5%; in [9], 5.21%; in [10] it was -3.44%.
Take `CCn1c(-c2nonc2N)nc2cnc(Oc3cccc(NC(=O)c4ccc(N(C)C)cc4)c3)cc21`: the inhibition came out at 1.03% in test [1]; 2.77% in test [2]; 6.27% in [3]; 1.77% in [4]; 3.99% in [5]; 0.57% in test [6]. The inhibition in test [7] was 1.96%; in [8], 2.48%; in test [9], 2.42%; in test [10], -3.9%.
Regarding `CC(C)COC(=O)c1ccc2c(c1)/C(=C/Nc1ccc(S(N)(=O)=O)cc1)C(=O)N2`, the inhibition in [1] is 43.4%; in test [2] it was 4.12%; in test [3] it was 28.8%; in [4], 1.58%; in [5] it was 36.3%; in test [6], -0.71%. Also, the inhibition in [7] came to 4.93%; in test [8], 3.59%; in test [9] it was 20.4%; in test [10], 1.97%.
